Measurements published in PubChem BioAssay AID1376 (SRMLSC, 2008).
The whole screen tested about 220,000 compounds, of which about 530 (0.24%) were called active. The list comes from a sample in which actives are over-represented; it also holds similar structures and randomly drawn compounds. Potency and affinity values are given separately. A number with no mark means an inactive call. Rule as the data show it: active = inhibition above about 13%; inconclusive = no clear call, values can overlap the other calls; inactive = below that.

Target: Bifunctional protein GlmU (Mycobacterium tuberculosis (strain ATCC 25618 / H37Rv)) (UniProt P9WMN3)
Sequence (P9WMN3 whole entry, looked up): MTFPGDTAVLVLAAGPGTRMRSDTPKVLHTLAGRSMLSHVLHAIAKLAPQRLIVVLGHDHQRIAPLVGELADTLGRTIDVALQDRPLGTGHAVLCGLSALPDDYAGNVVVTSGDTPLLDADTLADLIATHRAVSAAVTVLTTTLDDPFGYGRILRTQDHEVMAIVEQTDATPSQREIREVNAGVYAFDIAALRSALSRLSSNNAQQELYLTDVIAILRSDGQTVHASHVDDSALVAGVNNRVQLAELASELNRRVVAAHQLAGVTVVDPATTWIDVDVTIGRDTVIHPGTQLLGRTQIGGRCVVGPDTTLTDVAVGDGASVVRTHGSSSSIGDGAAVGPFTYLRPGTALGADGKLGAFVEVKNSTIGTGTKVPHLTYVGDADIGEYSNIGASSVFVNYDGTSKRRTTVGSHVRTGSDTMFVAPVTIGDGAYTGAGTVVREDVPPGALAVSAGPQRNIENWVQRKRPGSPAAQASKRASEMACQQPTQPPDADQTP
Experiment: inhibition of mycobacterial GlmU enzyme – biochemical, glucosamine-1-phosphate acetyltransferase (AID 1376);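 also: 0% = complete reaction with vehicle and 100% = reaction without substrate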
Settings: M. tuberculosis GlmU acetyltransferase enzyme assay; hits give high values;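 tested at 30 µM in the primary screen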

Compared with `CC(C)(Oc1ccc(CCNC(=O)c2ccc(-c3ccc(Cl)cc3)o2)cc1)C(=O)O`, `CCN(CC(=O)NCc1ccc(Cl)cc1)S(=O)(=O)c1ccc(NC(C)=O)cc1` is lower in inhibition: 8.95% for the first, -2.53% for the second.

First: COC(=O)c1ccc(/C=N/N2CCN(Cc3ccc(C)cc3C)CC2)cc1
Second: COc1ccc(C(=O)Cn2c(=N)n(C)c3ccccc32)cc1
The inhibition of the first is higher: 0.99% for the first, -4.4% for the second.

Going from `CC(C)Oc1ccc(C(=O)N2CCCC2C(=O)O)cc1` (stereo not given) to `O=C(O)CC(C(=O)Nc1ccc(Cl)c(Cl)c1)C1CCCO1` (stereo not given), the inhibition rises from 1.48% to 5.87%.

Compared with `CCCCCCCCCCCC(=O)N/N=C/c1ccco1`, `CCCCCNC(=O)c1cc(S(=O)(=O)N2CCCC2)ccc1F` is lower in inhibition: 2.22% for the first, 0.96% for the second.

Going from `CC(=O)[C@@H]1[C@@H](C)N(Cc2ccccc2)C(=O)N[C@H]1c1cccc(C(F)(F)F)c1` to `CCCNC(=O)c1ccc(Cn2cc(C(F)(F)F)ccc2=O)cc1`, the inhibition falls from 3.76% to 0.72%.

Going from `Cc1oc(C(C)(C)C)cc1C(=O)N1CCN(C(c2ccccc2)c2ccccc2)CC1` to `O=C(c1ccccc1)c1ccccc1C(=O)N1CCN(C(=O)c2ccccc2)CC1`, the inhibition falls from -0.86% to -3.19%.

Going from `COC(=O)CCC(=O)NC(=S)Nc1ccccc1F` to `N#Cc1c(Nc2ccccc2Cl)s[nH]c1=O`, the inhibition rises from -2.07% to 0.08%.

Going from `O=C(Nc1ccc(Cl)cc1)c1ccc2nsnc2c1` to `O=C(Nc1ccc(F)cc1)c1ccc2nsnc2c1`, the inhibition falls from 4.02% to -5.81%.

Going from `O=C(CSc1nnc(-c2ccc(OC(F)F)cc2)o1)NCc1cccs1` to `CCn1c(SCC(=O)NCCc2ccccc2)nnc1C(C)C`, the inhibition rises from -1.34% to 1.51%.

First: N#Cc1c(Nc2ccc(Cl)cc2)s[nH]c1=O
Second: Cc1ccc(N/C=C(/C#N)c2ccsc2)cc1
The inhibition of the first is higher: 4.63% for the first, 1.11% for the second.

First: COCCNC(=O)c1cc2c(=O)n3cccc(C)c3nc2n1C
Second: Cc1cc(C)n2nc(C(=O)NCc3ccccc3)nc2n1
The inhibition of the first is higher: 3.57% for the first, -3.46% for the second.

First: O=C(O)c1ccccc1SCc1cn2cc(Br)ccc2n1
Second: O=C(c1ccccc1)c1ccccc1C(=O)N1CCOCC1
The inhibition of the first is higher: 0.7% for the first, -1.73% for the second.

Going from `CCOc1ccc2c(c1)C(=O)c1cc(OCC(=O)O)ccc1-2` to `CCc1ccc(NC(=O)CSCCN2C(=O)c3ccccc3C2=O)cc1`, the inhibition rises from -3.72% to -2.41%.

Going from `O=C(Nc1cc2c(ccc3ccccc32)oc1=O)C1CCCCC1` to `Cc1ccc(/C=N\NC(=O)C2CC(=O)N(c3ccccc3)C2)o1` (stereo not given), the inhibition rises from 0.95% to 3.39%.

Compared with `COc1cc(/C=C2/C(=N)N3C=CSC3=NC2=O)ccc1OCCCOc1ccccc1C`, `Cc1cc(/C=C2/C(=N)N3C(c4ccccc4)=CSC3=NC2=O)c(C)n1-c1ccccc1` is lower in inhibition: -3.86% for the first, -4.29% for the second.

Going from `CS(=O)(=O)C1=NSC2=NC(=O)/C(=C\c3ccc(-c4ccccc4)o3)C(=N)N21` to `CC(C)S(=O)(=O)C1=NSC2=NC(=O)/C(=C\c3ccc(-c4ccccc4)o3)C(=N)N21`, the inhibition rises from -0.37% to 4.83%.

First: Cc1cccc(-n2c(C)cc(/C=C3/C(=N)N4C(c5ccccc5)=CSC4=NC3=O)c2C)c1
Second: Cc1ccc(-n2c(C)cc(/C=C3/C(=N)N4C(c5ccccc5)=CSC4=NC3=O)c2C)cc1
The inhibition of the first is lower: 1.75% for the first, 7.47% for the second.

Going from `N=C1/C(=C\c2ccc(-c3cc(Cl)cc(Cl)c3)o2)C(=O)N=C2SC=C(c3ccccc3)N12` to `N=C1/C(=C\c2ccc(-c3cccc(Cl)c3)o2)C(=O)N=C2SC=C(c3ccccc3)N12`, the inhibition rises from -7.2% to -2.27%.

Compared with `N=C1/C(=C/c2cccn2CCOc2ccccc2)C(=O)N=C2SC=C(c3ccccc3)N12`, `Cc1ccccc1-n1c(C)cc(/C=C2/C(=N)N3C(c4ccccc4)=CSC3=NC2=O)c1C` is lower in inhibition: 2.69% for the first, -1.94% for the second.

First: CCNC(=O)Oc1ccc[nH]c1=O
Second: Cc1ccc(C(=O)NC(C)CCc2ccccc2)cc1[N+](=O)[O-] (stereo not given)
The inhibition of the first is higher: 6.02% for the first, 3.64% for the second.

Compared with `CN(C)c1ccc(C=C(c2nnnn2-c2ccccc2)c2nnnn2-c2ccccc2)cc1`, `Cn1c(=N)n(CC(=O)c2ccccc2)c2ccccc21` is higher in inhibition: -2.49% for the first, 3.23% for the second.

Compared with `COC(=O)N/N=C(\C)c1ccc(OC(F)F)cc1OC(F)F`, `COc1cc(O)c(C(CCN2CCCC2)c2cc(OC)c(OC)c(OC)c2)c(OC)c1` (stereo not given) is lower in inhibition: 6.36% for the first, 1.11% for the second.

Going from `FC(F)(F)c1ccccc1NC(=S)N1CCN(Cc2ccc3c(c2)OCO3)CC1` to `Cn1c(SCC(=O)c2ccc3c(c2)NC(=O)CO3)nc2ccccc21`, the inhibition falls from -0.82% to -5.28%.

Compared with `O=C1OC(c2cccs2)=N/C1=C\c1ccc(-c2cccc(Cl)c2)o1`, `O=C1OC(c2cccs2)=N/C1=C\c1ccc(-c2ccccc2Cl)o1` is higher in inhibition: 7.15% for the first, 7.66% for the second.

Compared with `Cc1cc(C)n2nc(SCCC(=O)NCCc3ccccc3)nc2n1`, `CC(CCc1ccccc1)NC(=O)c1ccccc1` (stereo not given) is higher in inhibition: -3.62% for the first, -2.82% for the second.

`Nc1ncnc(Nc2ccc(S(N)(=O)=O)cc2)n1` was tested, and the inhibition was -0.83%.

For `O=C(Nc1ccccc1)c1ccc2nsnc2c1`, the inhibition was 19.3% (active).
With `N#Cc1c(Nc2ccccc2)s[nH]c1=O` the inhibition was 14.2% (active).
In the case of `O=C(c1ccccc1)c1ccccc1C(=O)N1CCCC1`, the inhibition was 13.3% (active).
With `COc1cc(/C=C2/C(=N)N3C(c4ccccc4)=CSC3=NC2=O)ccc1OCC(=O)O` the inhibition was 14.6% (active).
In the case of `N=C1/C(=C/c2ccc(-c3cccc(C(=O)O)c3)o2)C(=O)N=C2SC=C(c3ccccc3)N12`, the inhibition was 53.6% (active).
In the case of `O=C1OC(c2cccs2)=N/C1=C/c1ccc(-c2cccc(C(=O)O)c2)o1`, the inhibition was 18.7% (active).
`Cc1cc(C)n2nc(C(=O)NCCc3ccccc3)nc2n1` was tested, and the inhibition was 14.6% (active).
`CC(CCc1ccccc1)NC(=O)c1cccc([N+](=O)[O-])c1` (stereo not given) was tested, and the inhibition was 13.1% (active).
`COc1cccc(C(=O)Cn2c(=N)n(C)c3ccccc32)c1` was tested, and the inhibition was 13% (active).
